Results as given in PubChem BioAssay (NCI).
About 83,000 compounds went through this panel and 20% of them were active in at least one assay; those are over-represented in the sample as a whole.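 Compound tested at a single concentration for 48 hours in 96-well plates; a percent growth value below 10 was scored as active.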 Active and inactive are the calls of the source.

Each compound was assayed on DU-145 prostate (assay: NCI-60 one-dose screen, 48 h (100 = growth as untreated, 0 = no growth, -100 = all killed)). Conditions: 10 µM.

| SMILES | growth |
| --- | --- |
| Cc1ccc(C(=O)NCCCNc2nc(Nc3ccc(N4CCN(C)CC4)cc3)nc3ccsc23)cc1 | 58.7% (inactive) |
| O=C(c1ccc(-n2c(=O)[nH]c3ccccc3c2=O)cc1)N1CCOCC1 | 105% (inactive) |
| O=S(=O)(c1ccc(Cl)cc1)c1nc(-c2ccccc2)oc1S(=O)(=O)c1ccc(Cl)cc1 | 97.2% (inactive) |
| Cc1ccc(C(C)C)cc1NC(=O)c1ccccc1N(C)C | 97.4% (inactive) |
| COc1ccc2[nH]c(O)c(N=NC(=O)COc3ccc(NC(=O)Nc4ccc(Cl)c(Cl)c4)cc3)c2c1 | -60.3% (active) |
| COc1cccc(-c2nn(-c3ccccc3)cc2-c2ccnc(NCCCNC(=O)Nc3ccc(F)cc3)c2)c1 | 54.1% (inactive) |
| CN1CCN(c2ccc(Nc3nc(NCCCNC(=O)c4ccc(F)cc4)c4sccc4n3)cc2)CC1 | 75.5% (inactive) |
| CC1(C)CC[C@]2(C(=O)Nc3ccccc3)CC[C@]3(C)C(=CC[C@@H]4[C@@]5(C)CC[C@H](N)C(C)(C)[C@@H]5CC[C@]43C)[C@H]2C1 | 26.6% (inactive) |
| C[C@H]1[C@H](C)CC[C@]2(COC(=O)CCC(=O)NCC#CCN3CCNCC3)CC[C@]3(C)C(=CC[C@@H]4[C@@]5(C)CCCNC(C)(C)[C@@H]5CC[C@]43C)[C@H]12 | 74.4% (inactive) |
| O=C(Nc1ccncc1)c1ccc(-n2c(=O)[nH]c3ccccc3c2=O)cc1 | 100% (inactive) |
| Cc1ccc(C(C)C)cc1NC(=O)c1ccccc1O | 63.3% (inactive) |
| CCCS(=O)(=O)c1oc(-c2ccc(F)cc2)nc1S(=O)(=O)c1ccc(F)cc1 | -85.8% (active) |
| CN(C)c1cccc2c(S(=O)(=O)Nc3cccc(-c4csc(NC(=O)CCCCCN5CCN(c6cc7c(cc6F)C(=O)N(C6CCC(=O)NC6=O)C7=O)CC5)n4)c3)cccc12 (configuration not stated) | 97.2% (inactive) |
| CC(=C(c1ccc(OCCN2CCCCC2)cc1)c1ccc(OCCN2CCCCC2)cc1)c1ccccc1 | 62.5% (inactive) |
| CC[C@@]1(O)C(=O)OCc2c1cc1n(c2=O)Cc2c-1nc1cc(F)c(C)c3c1c2[C@@H](N)CC3 | 6.82% (active) |
| O=C(Cn1cc(CSc2nnc3oc4ccccc4n23)nn1)Nc1cccc(Cl)c1 | 85.6% (inactive) |
| C=C(C)[C@@H]1CC[C@]2(C(=O)OC)CC[C@]3(C)[C@H](CC[C@@H]4[C@@]5(C)CC[C@H](N)C(C)(C)[C@@H]5CC[C@]43C)[C@@H]12 | -87.9% (active) |
| COc1ccc(-c2nc(S(=O)(=O)c3ccc(C)cc3)c(S(C)(=O)=O)o2)cc1 | -99.1% (active) |
| CCN1CCN(c2ccc(NC(=O)Nc3ccc(-c4cc(C(=O)NC(C)C)c5ncccc5n4)cc3)cc2C(F)(F)F)CC1 | -54.9% (active) |

| SMILES | growth |
| --- | --- |
| C=C[C@H]1[C@H](O[C@@H]2OC(CO)[C@@H](O)[C@H](O)C2OC(=O)c2c(O)cc(O)cc2-c2cccc(O)c2)OC=C2C(=O)OCC[C@H]21 (some centres not stated) | 105% (inactive) |
| COc1ccc(C(C)=C(c2ccc(OCCCN(C)C)cc2)c2ccc(OCCCN(C)C)cc2)cc1 | -96.4% (active) |
| CC1(C)CC[C@]23CC[C@]4(C)[C@H](CC[C@@H]5[C@@]6(C)CC[C@H](N)C(C)(C)[C@@H]6CC[C@]54C)[C@H]2[C@H]1OC3=O | -79.8% (active) |
| CCN1CCN(c2ccc(NC(=O)Nc3ccc(-c4cc(C(=O)NC)c5ncccc5n4)cc3)cc2C(F)(F)F)CC1 | -100% (active) |
| COc1ccc2[nH]c(O)c(N=NC(=O)c3cc(-c4ccc(C)cc4)nc4ccccc34)c2c1 | 90.8% (inactive) |
| O=C(Cn1cc(CSc2nnc3oc4ccccc4n23)nn1)Nc1ccc(Br)cc1 | 92.3% (inactive) |
| CN1CCN(c2ccc(Nc3nc(N4CCN(S(=O)(=O)c5ccc(F)cc5)CC4)c4sccc4n3)cc2)CC1 | -84% (active) |
| COc1ccccc1NCc1ccc(CO)n1-c1ccc(C)cc1 | 111% (inactive) |
| CC(=C(c1ccc(OCCCN(C)C)cc1)c1ccc(OCCCN(C)C)cc1)c1ccccc1 | -100% (active) |
| CN1CCN(c2ccc(Nc3nc(NCCCNC(=O)c4ccccc4)c4sccc4n3)cc2)CC1 | 75.5% (inactive) |
| CCCCCc1ccc(S(=O)(=O)N(C(C)=O)c2cc(-c3csc(N(C)C(C)=O)n3)ccc2N2CCN(C)CC2)cc1 | 46.4% (inactive) |
| C=C1CC[C@H](C(=C)C)[C@H]2C=C(C)C(=O)C3=C(C(=O)[C@@](C)(O)C3)[C@H]12 | -45.4% (active) |
| CC(=O)Nc1nc(-c2ccc(N3CCN(C)CC3)c(NS(=O)(=O)c3cccc4c(N(C)C)cccc34)c2)cs1 | 76.2% (inactive) |
| CNC(=O)c1cccc(N2CCc3c2ccc(NC(=O)Nc2ccc(N4CCN(C)CC4)c(C(F)(F)F)c2)c3F)c1 | -76.2% (active) |
| CN1CCN(c2ccc(Nc3nc(N4CCN(S(=O)(=O)c5ccc(Cl)cc5)CC4)c4sccc4n3)cc2)CC1 | -60.8% (active) |
| CC1(C)CC[C@]2(C(=O)NCCCNCCCCNCCCN)CC[C@]3(C)C(=CC[C@@H]4[C@@]5(C)Cc6c([nH]c7ccccc67)C(C)(C)[C@@H]5CC[C@]43C)[C@H]2C1 | 96.3% (inactive) |
| C=CC(=O)Nc1nc(-c2cccc(NS(=O)(=O)c3cccc4c(N(C)C)cccc34)c2)cs1 | 3.39% (active) |
| COC1CC(Cn2cc(COc3ccc4ccc(=O)oc4c3)nn2)C(OCc2ccccc2)C(OCc2ccccc2)C1OCc1ccccc1 (configuration not stated) | 101% (inactive) |
